Entries with a potency or affinity are not part of this list. Activity calls are given as the source filed them.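 The calls were made as follows: active = viability loss with fitted half-maximal dose at most ten times the highest valid dose tested; inconclusive = flat viability loss between 30 and 70%, or poor curve fit; inactive = the rest, including flat curves or rising signal.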
assay: cytotoxicity in BJeH fibroblasts, dose response, counter-screen for Ras selective lethality project, BJeH cells, dry powder (AID 493054); conditions: Alamar Blue fluorescence, 48 h; series mostly up to 45 µM

SMILES	outcome
O=C(c1[nH]ncc1[N+](=O)[O-])N1CCN(C(c2ccccc2)c2ccccc2)CC1	inactive
COCC(=O)N(c1ccc(OC)c(Cl)c1)C(C(=O)NCCc1ccccc1)c1cccs1 (centres undefined)	inactive
COc1ccc(N(C(=O)CO)C(C(=O)NCCc2ccccc2)c2cccs2)cc1Cl (centres undefined)	inactive
CCC(=O)N(c1ccc(OC)c(Cl)c1)C(C(=O)NCCc1ccccc1)c1cccs1 (centres undefined)	inactive
